Results reported in PubChem BioAssay.
Activity calls are given as the source filed them.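 How the source made its calls: active means inhibition above the hit cutoff set in the earlier primary screen (cut at about 27% in these data); inactive means the rest.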

Each compound was assayed against Protein phosphatase methylesterase 1 (Homo sapiens) (UniProt Q9Y570) (assay: human PME-1 methylesterase inhibition confirmation – biochemical, fluorescence polarization, FP-Rh probe, triplicate (AID 2171;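 further: 0% = enzyme with DMSO and 100% = wells lacking PME-1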)). Conditions: recombinant PME-1, FP-Rh probe fluorescence polarization; at 5.9 µM; active compounds read high.
Sequence of Protein phosphatase methylesterase 1 (Homo sapiens) (Q9Y570 whole entry, looked up): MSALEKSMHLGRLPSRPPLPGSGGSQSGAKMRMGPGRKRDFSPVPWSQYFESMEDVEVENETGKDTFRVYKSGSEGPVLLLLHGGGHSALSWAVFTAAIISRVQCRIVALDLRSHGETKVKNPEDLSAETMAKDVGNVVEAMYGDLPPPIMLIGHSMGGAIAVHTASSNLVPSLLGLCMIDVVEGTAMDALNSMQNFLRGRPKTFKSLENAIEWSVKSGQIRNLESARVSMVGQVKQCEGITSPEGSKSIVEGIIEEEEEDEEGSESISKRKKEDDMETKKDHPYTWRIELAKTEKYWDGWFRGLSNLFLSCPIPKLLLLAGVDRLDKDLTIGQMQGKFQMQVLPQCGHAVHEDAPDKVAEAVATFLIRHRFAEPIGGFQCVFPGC

| SMILES | inhibition |
| --- | --- |
| COc1ccc(/C(C)=C2/SC(=S)N(CCC(=O)O)C2=O)cc1 | 4.27% (inactive) |
| N#CC1=C(N)C(C#N)(C#N)C(c2cccnc2)C2CN(C(=O)OCc3ccccc3)CC=C12 (stereo not given) | 35.5% (active) |
| CCOC(=O)N1CC=C2C(C#N)=C(N)C(C#N)(C#N)[C@H](c3cccs3)C2C1 (stereo not given in full) | 35.2% (active) |
| CCOc1cccc(/C=C/c2ccc3cccc(O)c3n2)c1O | 26.6% (active) |
| COc1ccc(N/N=C(\C=N\O)C(=O)c2ccc(OC)cc2)cc1 | 58.9% (active) |
| CCOC(=O)N1CC=C2C(C#N)=C(N)C(C#N)(C#N)[C@H](c3ccccc3OCC)[C@H]2C1 | 90.5% (active) |
| Cc1cccc(NC(=O)COC(=O)c2cccc3c2C(=O)c2ccccc2C3=O)c1C | 37.5% (active) |
| CCN(CC)C(=S)Sc1c(-c2ccccc2)c2cc(Cl)ccc2[nH]c1=O | 39.7% (active) |
| O=C(c1cccs1)N1CCC(c2nc3c(nnn3Cc3ccccc3Cl)c(=O)[nH]2)CC1 | 25.4% (inactive) |
| O=[N+]([O-])c1cccc(N/N=C/c2cccc(O)c2O)c1 | 32.9% (active) |
| Cn1c(=O)c(C#N)c(-c2ccc(F)cc2)c2cc(C(=O)c3cc(Cl)cc(Cl)c3O)cnc21 | 59.1% (active) |
| CCN(CC)S(=O)(=O)c1ccc(Cl)c(NC(=O)COC(=O)c2ccc(O)cc2)c1 | 24.9% (inactive) |
| O=[N+]([O-])c1ccc(C2Nc3cccc4cccc(c34)N2)cc1 | 35.9% (active) |
| O=c1[nH][nH]c2cc(=O)n(-c3cccc(C(F)(F)F)c3)nc12 | 28.5% (active) |
| Cc1cc(N)ccc1N1CCCC1 | 7.13% (inactive) |
| CCCCOC(=O)c1ccc(NC(=O)Nc2ccc(OC)c(OC)c2)cc1 | 14.7% (inactive) |
| N=c1oc2cc(O)ccc2cc1C(=O)Nc1nc2ccccc2s1 | 25.7% (inactive) |
| CCC(=O)NC(c1cccs1)c1cc([N+](=O)[O-])c2cccnc2c1O (stereo not given) | 25.9% (inactive) |
| CCOC(=O)c1ccc(NC(=O)Nc2ccc3c4c(cccc24)C(=O)N3CC)cc1 | 16.2% (inactive) |
| COc1ccccc1NS(=O)(=O)c1cccc(-n2c(O)c(C=Nc3ccccc3C(=O)O)c3ccccc3c2=O)c1 | 85.7% (active) |

| SMILES | inhibition |
| --- | --- |
| O=C(N/N=C/c1cc(Cl)c(O)c(Cl)c1)c1cc2c(ccc3ccccc32)o1 | 38.5% (active) |
| COc1cc(/C=C2\CCC/C(=C\c3ccc(O)c(OC)c3)C2=O)ccc1O | 39.5% (active) |
| CCc1ccc(S(=O)(=O)/N=C2\C=C(Nc3cccc(C(=O)O)c3)C(=O)c3ccccc32)cc1 | 38.4% (active) |
| O=C(CNc1ccc2ccccc2c1)N/N=C/c1cc2ccccc2nc1Cl | 22.6% (inactive) |
| O=C1CN(C(=O)c2cc3ccccc3oc2=O)C(c2ccccc2)c2cc(F)ccc2N1 (stereo not given) | 18.1% (inactive) |
| Cc1ccc(S(=O)(=O)N2CCN(C(=O)Cn3c(=O)cnc4ccccc43)CC2)cc1 | 25.8% (inactive) |
| CCc1ccc(OC)c(S(=O)(=O)Nc2ccc(Cc3ccncc3)cc2)c1 | 31.8% (active) |
| Cc1csc(NC(=O)c2sc3nc(-c4cccs4)ccc3c2N)n1 | 42.6% (active) |
| CCc1ccc2nc(SCC(=O)N3CC(=O)Nc4ccccc43)c(C#N)cc2c1 | 15.3% (inactive) |
| Cc1nn(-c2ccccc2)c2sc(-c3n[nH]c(=S)o3)cc12 | 43.8% (active) |
| COc1ccc(N=C2NC(=O)S/C2=C\c2ccc(N(C)C)cc2)cc1 | 37.2% (active) |
| Cc1c(O)ccc(/C(Cc2ccc3ccccc3n2)=N\O)c1O | 53.5% (active) |
| O=C(N/N=C/c1ccc(O)cc1)c1cccc(N/N=C/c2ccc(O)cc2)c1 | 18.8% (inactive) |
| Cc1ccc(/C=N/Nc2ccnc3cc(Cl)ccc23)c(C)c1 | 53.3% (active) |
| CCn1c(=O)c2cc(C(=O)Nc3ccc(OC)cc3OC)sc2c2ccccc21 | 21.5% (inactive) |
| O=C(CN1CCCc2ccccc21)N/N=C/c1c(O)ccc2ccccc12 | 5.54% (inactive) |
| N#CCN(CC#N)C(=O)C1c2ccccc2Oc2ccccc21 | 0.3% (inactive) |
| Oc1ccc(C2Nc3cccc4cccc(c34)N2)c(O)c1 | 21.4% (inactive) |
| Cc1ccc(C(=O)N/N=C/c2ccc(-c3ccc(Br)cc3[N+](=O)[O-])o2)o1 | 33.1% (active) |
| C/C(=N/Nc1nc(-c2ccccc2F)nc2ccccc12)c1ccccc1O | 3.91% (inactive) |
